ADAM10 inh: inhibits human ADAM10 | O14672 | recombinant ADAM10, EDANS/DABCYL FRET peptide cleavage, 3 h | inhibition, % at 7 µM | 370,000 tested, 0.62% active | AID 720582;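 active = inhibition above a per-campaign cutoff equal to the mean of compounds falling between control-based bounds plus 3 SD, cut at about 20% in these data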
Target sequence (O14672 214-748 limits assumed): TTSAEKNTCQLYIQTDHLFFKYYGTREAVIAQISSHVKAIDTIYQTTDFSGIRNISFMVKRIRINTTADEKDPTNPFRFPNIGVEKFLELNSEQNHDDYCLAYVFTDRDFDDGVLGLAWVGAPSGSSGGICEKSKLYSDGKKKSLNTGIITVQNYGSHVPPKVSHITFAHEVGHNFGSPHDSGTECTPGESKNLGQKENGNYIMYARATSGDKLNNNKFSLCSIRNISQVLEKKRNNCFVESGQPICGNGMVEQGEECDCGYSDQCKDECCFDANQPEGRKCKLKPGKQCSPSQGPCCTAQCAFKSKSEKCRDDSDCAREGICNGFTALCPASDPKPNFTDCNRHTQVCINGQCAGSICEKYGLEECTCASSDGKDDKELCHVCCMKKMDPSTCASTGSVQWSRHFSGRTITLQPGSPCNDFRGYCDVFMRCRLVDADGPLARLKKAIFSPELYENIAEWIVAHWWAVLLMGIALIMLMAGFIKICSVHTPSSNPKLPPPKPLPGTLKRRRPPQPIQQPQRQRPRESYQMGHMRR
proKLK7 act: activates the human kallikrein-7 zymogen; P49862; purified proKLK7, EDANS-DABCYL substrate fluorescence; 100% is mature enzyme control, 0% vehicle; activation, % at 7 µM; 370,000 tested, 0.9% active; AID 652039;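 active = activation above the mean of all tested compounds plus 3 SD, computed per campaign excluding outliers beyond control limits, cut at about 13% in these data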
ADAM17 inh: ADAM17 inhibition, QFRET primary screen; P78536; recombinant ADAM17, EDANS/DABCYL FRET peptide cleavage; inhibition, % at 6.95 µM; 370,000 tested, 0.83% active;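 active = inhibition above the mean of compounds lying between control limits plus 3 SD, set per campaign, cut at about 8.5% in these data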
FGF22 binding: shifts melting point of recombinant human FGF22; activity (Tm shift, normalised), % at 9.99 µM; AID 651658; recombinant FGF22 thermal shift, SYPRO orange fluorescence; percent of sucrose octasulfate shift, DMSO zero; 340,000 tested, 1.5% active;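 active = mean Tm shift, scaled 0 neutral to 100 positive control, at about 1.3% or above, every replicate too, limit read from the data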
Target sequence (Q9HCT0 whole entry, looked up): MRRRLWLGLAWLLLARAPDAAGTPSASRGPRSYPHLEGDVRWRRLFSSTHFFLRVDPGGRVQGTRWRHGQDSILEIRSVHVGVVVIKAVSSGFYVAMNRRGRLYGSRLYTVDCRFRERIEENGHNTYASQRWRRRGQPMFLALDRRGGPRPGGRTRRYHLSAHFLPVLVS
Ecoli rRNA inh: selective bacterial rRNA inhibition in E. coli; E. coli WT GFP vs humanized-ribosome RFP mutants, fluorescence, 24 h; active compounds read low; DMSO median 0, no signal -100; GFP signal change (wild-type ribosome), % (test concentration not listed); 350,000 tested, 1.6% active; AID 720706;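 active = significant combined selectivity score with lowered wild-type GFP, culture density cut under 30%, mutant RFP and density less affected; inactive = any of these conditions unmet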
ADAM10 ctr: inhibits human ADAM10 in ADAM17 exosite counter-screen. shares compounds with ADAM17 inh. recombinant ADAM10, EDANS/DABCYL FRET peptide cleavage, 3 h. inhibition, % at 6.95 µM. 2,900 tested, 47% active. AID 743256;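 active = mean inhibition over the triplicate runs exceeds the activity threshold set in the earlier primary screen, cut at about 20% in these data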
ADAM17 confirm: confirmation of inhibitors of human ADAM17. 2,900 tested, 65% active. AID 743257. shares compounds with ADAM17 inh. recombinant ADAM17, EDANS/DABCYL QFRET peptide cleavage. inhibition, % at 6.95 µM;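 active = mean inhibition across replicates above the hit cutoff set in the primary screen, cut at about 8.5% in these data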
Large screens that a line does not name were inactive (follow-up assays come after a bar, where shown). Hits are enriched below; roughly 3.8% of the tested compounds scored in any of these assays.

N#Cc1c(-c2ccccc2)c(-c2ccccc2)nn(CC(=O)NNC(=O)Nc2ccc(Cl)cc2)c1=O	ADAM17 inh 14.1 (no result: Ecoli rRNA inh) | ADAM10 ctr 23.1 | ADAM17 confirm 19.4
CCCCSc1nc(C)cc(SCC(=O)N/N=C/c2cccc(OC)c2O)n1	ADAM17 inh 14 (no result: FGF22 binding, Ecoli rRNA inh) | ADAM10 ctr inactive | ADAM17 confirm inactive
COc1ccc2nc(-c3ccccc3)cc(C(=O)N3CCC3)c2c1	none
CC(=O)N(C)C[C@H]1Oc2ccccc2C(=O)N(C)C[C@H]1C	none (no result: ADAM10 inh, proKLK7 act, ADAM17 inh, FGF22 binding)
O=C(O)CCCN1C(=O)C2C3CCC(C3)C2C1=O (centres undefined)	ADAM17 inh 9.1 | ADAM10 ctr inactive | ADAM17 confirm inactive
Cc1ccc(S(=O)(=O)N(C(=O)c2ccncc2)c2ccc(OC(=O)c3ccncc3)c3ccccc23)cc1	ADAM17 inh 8.9 | ADAM10 ctr 37.0 | ADAM17 confirm 19.4
Cc1ccc(S(=O)(=O)/N=C(/Nc2c(C)n(C)n(-c3ccccc3)c2=O)c2ccccc2)cc1	none
COc1ccc(S(=O)(=O)Nc2ccc3c(c2)C(=O)N([C@H](C)CO)C[C@H](C)[C@H](CN(C)C(=O)Nc2ccc(C(F)(F)F)cc2)OCCCC[C@@H](C)O3)cc1	none (no result: ADAM10 inh, proKLK7 act, ADAM17 inh)
COc1ccc(N/N=C(\C#N)C(=N)N2CCOCC2)cc1	ADAM17 inh 8.8 | ADAM10 ctr inactive | ADAM17 confirm inactive
CN(C)c1ccc(C(CNS(=O)(=O)c2ccc3ccccc3c2)c2c[nH]c3ccccc23)cc1 (centres undefined)	ADAM17 inh 9.1 (no result: FGF22 binding, Ecoli rRNA inh) | ADAM10 ctr 26 | ADAM17 confirm 20
COc1ccccc1NS(=O)(=O)c1ccc(Cl)c(NC(=S)NC(=O)C2CCCC2)c1	ADAM17 inh 9.9 (no result: FGF22 binding, Ecoli rRNA inh) | ADAM10 ctr 38 | ADAM17 confirm 17
C[C@H](CO)N1C[C@H](C)[C@@H](CN(C)Cc2ccc(Cl)c(Cl)c2)Oc2ccc(NS(=O)(=O)c3ccc(F)cc3)cc2CC1=O	none (no result: ADAM10 inh, proKLK7 act, ADAM17 inh, FGF22 binding)
COc1ccc(C)cc1S(=O)(=O)N(CC(=O)NCc1ccc(Cl)cc1)Cc1ccccc1	ADAM17 inh 9.7 (no result: FGF22 binding, Ecoli rRNA inh) | ADAM10 ctr 31 | ADAM17 confirm 17
CN(C)CCNC(=O)c1ccc2c(=O)n(Cc3ccc(Cl)cc3)c(=S)[nH]c2c1	ADAM17 inh 9.1 | ADAM10 ctr inactive | ADAM17 confirm inactive
CCOC(=O)NCc1ccc(S(=O)(=O)Nc2ccc(C)cc2)cc1	ADAM17 inh 11 (no result: FGF22 binding, Ecoli rRNA inh) | ADAM10 ctr inactive | ADAM17 confirm inactive
C#CCN(C[C@H]1[C@H](OC(=O)Nc2cccs2)[C@H](OC(=O)Nc2cccs2)CN(C(=O)OC(C)C)N1C(=O)OC(C)C)S(=O)(=O)c1ccc(C)cc1	ADAM17 inh 12.1 | ADAM10 ctr 33.4 | ADAM17 confirm 19.1
COc1ccccc1NC(=O)c1c([N+](=O)[O-])c(C(C)(C)C)nn1C	ADAM17 inh 8.6 (no result: Ecoli rRNA inh) | ADAM10 ctr inactive | ADAM17 confirm inactive
CC(c1ccccc1)n1c(SCC(=O)N2CC(=O)Nc3ccccc32)nc2ccccc2c1=O (centres undefined)	ADAM17 inh 8.9 (no result: FGF22 binding, Ecoli rRNA inh) | ADAM10 ctr 37 | ADAM17 confirm 16
O=C(Oc1ccccc1-c1nnco1)c1ccc(Cl)cc1	ADAM17 inh 9.7 (no result: FGF22 binding, Ecoli rRNA inh) | ADAM10 ctr inactive | ADAM17 confirm inactive
C[C@H]1CN([C@@H](C)CO)C(=O)c2cc(-c3ccccc3F)cnc2O[C@@H]1CN(C)C(=O)CN(C)C	none (no result: ADAM10 inh, proKLK7 act, ADAM17 inh)
O=C(Nc1ccc(Cl)c(Cl)c1)N[C@H]1CC[C@H](CCn2cc(C3CC3)nn2)O[C@H]1CO	none (no result: ADAM10 inh, proKLK7 act, ADAM17 inh)
CC(C)Nc1nc(Cl)nc(NNC(=O)C(C)Oc2ccccc2)n1 (centres undefined)	ADAM17 inh 9.0 (no result: FGF22 binding, Ecoli rRNA inh) | ADAM10 ctr inactive | ADAM17 confirm inactive
CNC(=O)C[C@@H]1CC[C@@H]2[C@H](COc3ccc(NC(=O)Nc4ccccc4F)cc3C(=O)N2C)O1	none (no result: ADAM10 inh, proKLK7 act, ADAM17 inh)
COc1ccc(C(=O)NCC(c2ccco2)N2CCc3ccccc3C2)c(OC)c1 (centres undefined)	none
C[C@@H]1CN([C@H](C)CO)C(=O)c2cccc(NC(=O)c3nc4ccccc4s3)c2O[C@H]1CN(C)C(=O)Nc1cccc2ccccc12	none (no result: ADAM10 inh, proKLK7 act, ADAM17 inh, FGF22 binding)
COc1ccc(S(=O)(=O)N2CC[C@@H]3[C@H]2c2cc(C#Cc4ccccc4OC)ccc2N[C@@H]3CO)cc1	none (no result: ADAM10 inh, proKLK7 act, ADAM17 inh)
Cc1cc(C)cc(-c2c(C(=O)c3ccccc3)[nH]c(N)c2C(=O)NCCc2c[nH]c3ccccc23)c1	none (no result: proKLK7 act, FGF22 binding, Ecoli rRNA inh)
COCc1cc(C)nc(SCC(=O)Nc2cccc(C)c2C)c1C#N	none
C[C@@H]1CCCCO[C@H](CN(C)C(=O)Nc2ccc(F)cc2)[C@H](C)CN([C@@H](C)CO)C(=O)c2cc(NC(=O)Nc3cccc4ccccc34)ccc2O1	none (no result: ADAM10 inh, proKLK7 act, ADAM17 inh)
S=c1[nH]nc(COc2ccc(Cl)cc2)n1C1CCCCC1	ADAM17 inh 11.5 | ADAM10 ctr inactive | ADAM17 confirm inactive
Cc1ccc(C(C(=O)NCc2ccccc2)N(Cc2cccs2)C(=O)c2ccc3c(c2)OCCO3)cc1 (centres undefined)	ADAM17 inh 10.2 | ADAM10 ctr inactive | ADAM17 confirm 10.9
CCCOc1ccc(C2/C(=C(\O)c3c(C)[nH]c(C(=O)OC)c3C)C(=O)C(=O)N2CCN(C)C)cc1 (centres undefined)	ADAM17 inh 9.9 (no result: FGF22 binding, Ecoli rRNA inh) | ADAM10 ctr inactive | ADAM17 confirm inactive
CCOc1ccc(CN(C)Cc2cc(=O)oc3c(C)c(C)ccc23)cc1OC	ADAM17 inh 9.4 (no result: Ecoli rRNA inh) | ADAM10 ctr inactive | ADAM17 confirm inactive
CCCCOCC1CN(CCCC)S(=O)(=O)c2c(F)cccc2O1 (centres undefined)	none
CCNc1oc(/C=C/c2ccc(OCC)cc2)nc1C#N	none
CCCCC(=O)N(C)c1c(CC)nc2c(OCC3CCCCC3)cccn12	ADAM17 inh 9.7 (no result: Ecoli rRNA inh) | ADAM10 ctr inactive | ADAM17 confirm inactive
O=C(N[C@H]1CC[C@@H](CCn2cc(C3(O)CCCC3)nn2)O[C@H]1CO)c1ccccc1F	none (no result: ADAM10 inh, proKLK7 act, ADAM17 inh)
COc1cccc(/C=N/NC(=O)CN(CCc2ccccc2)S(=O)(=O)c2ccc(NC(C)=O)cc2)c1	ADAM17 inh 11 | ADAM10 ctr 24 | ADAM17 confirm 14

Bioassay records: PubChem BioAssay, several laboratories
